Source: PubChem (several laboratories)
Only some compounds are listed: those with a hit (about 2.4% of all), similar ones and a draw of the others.
PfM18AAP inh-1 = PfM18AAP inhibitors, malaria aminopeptidase, primary screen, biochemical, QFRET, recombinant enzyme; H-Glu-NHMec fluorogenic cleavage; inhibition, % at 7.35 µM; hit rate 1.2% among 290,000;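 active means inhibition above the campaign mean inhibition over all tested compounds plus 3 SD, cut at about 28% in these data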
A3A deaminase = APOBEC3A ssDNA deaminase inhibitors, primary screen, selectivity assay for APOBEC3G inhibitor project, biochemical, FAM/TAMRA oligo cleavage fluorescence. AID 493011, 2011. hit rate 0.41% among 330,000. recombinant A3A, FAM/TAMRA ssDNA deamination fluorescence. DNA dC->dU-editing enzyme APOBEC-3A (Homo sapiens), P31941. inhibition, % at 20 µM;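 active means at least 40% inhibition at 20 µM here, with at most 30% in a related deaminase screen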
Target sequence (P31941 whole entry, looked up): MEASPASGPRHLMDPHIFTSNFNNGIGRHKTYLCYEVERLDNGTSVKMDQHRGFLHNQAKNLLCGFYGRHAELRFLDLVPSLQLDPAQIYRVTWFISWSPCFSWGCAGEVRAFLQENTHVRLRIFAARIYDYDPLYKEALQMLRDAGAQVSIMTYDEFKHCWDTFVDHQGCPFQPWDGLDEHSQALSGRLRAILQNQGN
CR mimetic SO = reduction of superoxide in aged yeast, primary screen, HTS; hit rate 0.18% among 330,000; S. cerevisiae aged cells, superoxide DHE fluorescence; stronger effect = lower value; superoxide response (% of plate mean), % at 10 µM;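 active means superoxide response under a set limit, about three screen SD below normal, cut at about 65% in these data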;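 further: yeast aged for seven days with compound at 30 °C before DHE staining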
PfGluPho inh = PfG6PD enzyme inhibitors, primary screen, biochemical, fluorescence intensity, uHTS; PfGluPho enzyme, NADPH resazurin-diaphorase fluorescence; AID 504690, 2011; glucose-6-phosphate dehydrogenase-6-phosphogluconolactonase (Plasmodium falciparum 3D7); hit rate 0.78% among 350,000; inhibition, % at 20 µM;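 active means inhibition reaching at least a set limit at 20 µM in the primary screen, cut at about 59% in these data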
APOBEC3G inh = APOBEC3G DNA deaminase inhibitors, primary screen, biochemical, fluorescence, single-stranded DNA substrate, uHTS; recombinant A3G, ssDNA deamination FAM/TAMRA fluorescence; inhibition, % at 20 µM; hit rate 0.28% among 330,000;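 active means inhibition of at least 40% at 20 µM, with no more than 30% in the related APOBEC3A deaminase screen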
Target sequence (Q9HC16 whole entry, looked up): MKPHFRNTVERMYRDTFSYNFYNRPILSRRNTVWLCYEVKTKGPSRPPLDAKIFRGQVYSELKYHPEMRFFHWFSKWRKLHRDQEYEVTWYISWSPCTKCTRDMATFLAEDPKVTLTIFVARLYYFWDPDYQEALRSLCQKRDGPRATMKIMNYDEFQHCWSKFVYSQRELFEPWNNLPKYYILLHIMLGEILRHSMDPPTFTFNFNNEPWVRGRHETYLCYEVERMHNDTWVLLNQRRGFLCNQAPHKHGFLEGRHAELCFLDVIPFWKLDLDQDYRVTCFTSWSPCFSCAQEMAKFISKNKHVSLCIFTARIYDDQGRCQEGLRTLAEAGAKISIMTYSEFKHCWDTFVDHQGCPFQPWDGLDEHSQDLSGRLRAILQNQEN
PfM18AAP inh-2 = PfM18AAP inhibitors, malaria aminopeptidase, confirmation, biochemical, QFRET, recombinant enzyme, triplicate. shares compounds with PfM18AAP inh-1. hit rate 28% among 2,400. inhibition, % at 7.35 µM. H-Glu-NHMec fluorogenic cleavage. AID 2170, 2009;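 active means mean inhibition over replicate wells above the hit cutoff set for the earlier primary screen, cut at about 29% in these data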
CTSL1 counter = cathepsin L1 inhibitors, retest, confirmation, counter-screen for PFM18AAP inhibitor project, biochemical, QFRET, triplicate. inhibition, % at 5.96 µM. AID 2178, 2009. shares compounds with PfM18AAP inh-1. 2,400 tested, under 10 active. purified cathepsin L1, Z-Leu-Arg-MCA fluorescence;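 active means average inhibition across replicates above the hit cutoff set in the earlier primary screen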
Each line names hits and unclear results; the compound was inactive in the other large screens (follow-up assays come after a bar, where shown).

COc1cccc(OCCNc2ccc([N+](=O)[O-])cn2)c1	none (no result: PfM18AAP inh-1)
O=C(O)C1C2CCC1C(O)C2 (stereo unspecified)	none (no result: PfM18AAP inh-1, A3A deaminase, CR mimetic SO, APOBEC3G inh)
Cc1cc(N(C)N)nc(NC(=O)NS(=O)(=O)c2ccccc2Cl)n1	PfM18AAP inh-1 57 | PfM18AAP inh-2 50 | CTSL1 counter inactive
Oc1cccc(/C=N/Nc2ncnc3c2ncn3Cc2ccccc2)c1	none
O=[N+]([O-])c1cc([N+](=O)[O-])c2nonc2c1Nc1ccccc1O	PfM18AAP inh-1 38 | PfM18AAP inh-2 inactive | CTSL1 counter inactive
CCOC(=O)c1sc(N(Cc2ccccc2)C(=O)CSc2ncn[nH]2)nc1C	PfM18AAP inh-1 90 | PfM18AAP inh-2 inactive | CTSL1 counter inactive
O=C(CP(=O)(c1ccccc1)c1ccccc1)Nn1cnnc1	PfM18AAP inh-1 34 | PfM18AAP inh-2 49 | CTSL1 counter inactive
Cc1nnc(N/N=C/c2cc([N+](=O)[O-])c(N3CCC(C)CC3)cc2N2CCC(C)CC2)n1N	PfM18AAP inh-1 50 | PfM18AAP inh-2 inactive | CTSL1 counter inactive
O=C(Nc1ccccc1)Nc1csc2ccccc12	CR mimetic SO 63
Cn1nc(-c2ccccc2)c2ncc(C(F)(F)F)cc21	none
COc1ccc(C(=O)OCC(=O)c2ccc(C3CCCCC3)cc2)cc1	none
COc1ccc(N2CCN(CC(=O)c3ccc(O)cc3O)CC2)cc1	PfM18AAP inh-1 37 | PfM18AAP inh-2 inactive | CTSL1 counter inactive
CCn1c(-c2ccc3ncccc3c2)n[nH]c1=S	none
C1=CCN(Cc2ccccc2)C1	none
COc1ccccc1NC(=O)CNC(c1ccccc1)c1ccccc1	none
C#CCOCCOCCOCCNc1nc(N2CCN(C(=O)CCCCCCCCCCNC(=O)[C@H](CCCCN)n3cc(CCO)nn3)CC2)nc(N2CCN(C(=O)CCCCCCCCCCNC(=O)[C@H](CCCN=C(N)N)n3cc(C[C@@H](C)CC)nn3)CC2)n1	PfGluPho inh 62 (no result: PfM18AAP inh-1)
N#C/C(=C\c1cc(O)c(O)c(O)c1)C(N)=O	PfM18AAP inh-1 60 | PfM18AAP inh-2 inactive | CTSL1 counter inactive
CCN1CCc2nc3sc(C(=O)N4CCc5ccccc5C4)c(N)c3cc2C1	PfM18AAP inh-1 35 | PfM18AAP inh-2 inactive | CTSL1 counter inactive
C[C@@H]1CN([C@H](C)CO)C(=O)c2c(c3ccccc3n2C)-c2ccccc2CO[C@@H]1CN(C)S(=O)(=O)c1cccs1	none (no result: PfM18AAP inh-1, A3A deaminase, CR mimetic SO, APOBEC3G inh)
COc1ccc(Nc2nc3ccccc3n2C)cc1	none
O=C(COc1cccc2cccnc12)NNC(=S)Nc1ccccc1	PfM18AAP inh-1 35 (no result: PfGluPho inh) | PfM18AAP inh-2 77 | CTSL1 counter inactive
CCN(CC(=O)Nc1ccc(OC)cc1)C(=O)c1ccc2[nH]c3c(c2c1)CC(C)CC3 (stereo unspecified)	none (no result: PfM18AAP inh-1)
Cc1ccn2cc(-c3cnoc3C)nc2c1	none
COc1ccc(OC)c(NC(=O)NC2(C(F)(F)F)Oc3ccccc3O2)c1	PfM18AAP inh-1 63 | PfM18AAP inh-2 inactive | CTSL1 counter inactive
CCn1ccc(C(=O)Nc2ccc3c(c2)CCC3)n1	none
COc1cccc(C2C(C(=O)c3cccs3)=C(O)C(=O)N2c2cc(C)on2)c1 (stereo unspecified)	PfM18AAP inh-1 35 | PfM18AAP inh-2 inactive | CTSL1 counter inactive
Cc1ccccc1C(=O)Nn1cnnc1	PfM18AAP inh-1 33 | PfM18AAP inh-2 inactive | CTSL1 counter inactive
COC(=O)c1ccccc1NCc1cc(=O)oc2cc(O)c(O)cc12	PfM18AAP inh-1 34 | PfM18AAP inh-2 inactive | CTSL1 counter inactive
c1ccc2c(c1)Nc1cc3ccccc3cc1S2	none
COc1cc(-c2nc3ccc(C)cn3c2Nc2ccc3c(c2)OCCO3)ccc1O	PfM18AAP inh-1 41 | PfM18AAP inh-2 41 | CTSL1 counter inactive
Cc1cc(C)c2nc(-c3ccccn3)cc(C(=O)Nn3cnnc3)c2c1	PfM18AAP inh-1 44 | PfM18AAP inh-2 29 | CTSL1 counter inactive
COc1ccc(N2C(=O)/C(=C/N(C)C)NC2=S)cc1	PfM18AAP inh-1 80 | PfM18AAP inh-2 69 | CTSL1 counter inactive
COC(=O)c1ccccc1OCCN1CCCCCC1	none
CCc1nnc(N/N=C/c2ccc(N3CCC(C)CC3)c([N+](=O)[O-])c2)n1N	PfM18AAP inh-1 48 | PfM18AAP inh-2 inactive | CTSL1 counter inactive
O=C(Nn1cnnc1)c1ccccc1Cl	PfM18AAP inh-1 55 | PfM18AAP inh-2 40 | CTSL1 counter inactive
CC[n+]1c(C)sc2cc(C)ccc21	PfM18AAP inh-1 47 | PfM18AAP inh-2 inactive | CTSL1 counter inactive
COc1ccc(N2C(=O)C(Cl)=C(N3CCOCC3)C2=O)cc1	PfM18AAP inh-1 33 | PfM18AAP inh-2 inactive | CTSL1 counter 25
Cc1ccccc1N=C(N)Nc1ccccc1C	none (no result: PfM18AAP inh-1)
Cc1ccc2oc(=O)c(/C=C(\O)C(C)(C)C)nc2c1	none
O=C(NNC(=S)Nc1ccccc1)NNC(=S)Nc1ccccc1	PfM18AAP inh-1 39 | PfM18AAP inh-2 60 | CTSL1 counter inactive
CCOC(=O)CC1Sc2ccccc2NC1=S (stereo unspecified)	PfM18AAP inh-1 37 | PfM18AAP inh-2 inactive | CTSL1 counter inactive
NS(=O)(=O)c1ccc(CCNC(=O)NC2(C(F)(F)F)Oc3ccccc3O2)cc1	PfM18AAP inh-1 67 | PfM18AAP inh-2 inactive | CTSL1 counter inactive
O=C1OCC=C1NNC(=O)c1cccnc1	PfM18AAP inh-1 55 | PfM18AAP inh-2 69 | CTSL1 counter inactive
O=C(O)c1sc(C(=O)O)c(-c2ccccc2)c1-c1ccccc1	none (no result: PfM18AAP inh-1, A3A deaminase, CR mimetic SO, APOBEC3G inh)
CCOc1ccccc1C(=O)NC(C(=O)N(C)c1c(N)n(Cc2ccccc2)c(=O)[nH]c1=O)C(C)C (stereo unspecified)	none (no result: PfM18AAP inh-1, A3A deaminase, CR mimetic SO, APOBEC3G inh)
Nc1nc(-c2ccc(Oc3ccccc3)cc2)c(CC(=O)O)s1	none
COC(=O)c1ccccc1NC(=O)CSc1n[nH]c(CC(C)C)n1	none
O=S(=O)(c1ccccc1)N1CCN(S(=O)(=O)c2ccccc2)C1	none
Cc1c(C(=O)NCC(C)C)sc2nc(-c3ccc(F)cc3)cn12	none
O=C(CSc1nnc(-c2ccccc2)o1)Nn1cnnc1	PfM18AAP inh-1 72 | PfM18AAP inh-2 73 | CTSL1 counter inactive
